For 3 molecules, outcome and AC50 results are on record in PubChem BioAssay (EPA / NIEHS).

The source made the active and inactive calls. How the source made its calls: active means hit-call score of the fitted dose curve at least 0.9, where 1 is the maximum; inactive means score below 0.9.

Common to all, as to conditions: mRNA level, 48 h; actives raise or lower the signal
Read-out in assay [1]: growth arrest and DNA damage 45 (GADD45G), GADD45G (gene 10912)
Description: LTEA_HepaRG_GADD45G: Life Technologies and Expression Analysis (LTEA) Assay for growth arrest and DNA damage 45 (GADD45G) using HepaRG (AID 2283499). The gist of the method: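 GADD45G transcript level by qRT-PCR (housekeeping-normalized: ACTB, GAPDH, POLR2A) after 48 h chemical treatment of a single HepaRG lot in serum-free induction medium; eight-point half-log series up to 100 uM in 0.5% DMSO, duplicates, up- or down-regulation scored.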

Read-out in assay [2]: Glutathione S-transferase M3 (GSTM3), GSTM3 (gene 2947)
Description: LTEA_HepaRG_GSTM3: Life Technologies and Expression Analysis (LTEA) Assay for Glutathione S-transferase M3 (GSTM3) using HepaRG (AID 2283501). Summed up:
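GSTM3 transcript levels came from Fluidigm TaqMan qRT-PCR normalized to three housekeeping genes, fitted in both directions against DMSO. HepaRG cultures received chemicals for 48 h in serum-free induction medium (0.5% DMSO), 8 half-log concentrations up to 100 uM, duplicate.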

Read-out in assay [3]: Heat shock 70 kDa protein 1 (HSPA1A), gene 3303
The assay is described as follows: LTEA_HepaRG_HSPA1A: Life Technologies and Expression Analysis (LTEA) Assay for Heat shock 70 kDa protein 1 (HSPA1A) using HepaRG (AID 2283502). The gist of the method:
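An oxidative-stress marker readout: HepaRG cells treated 48 h in duplicate with an eight-point series (highest 100 uM) had HSPA1A mRNA quantified by TaqMan qRT-PCR. Activity was fitted in both directions using 0.5% DMSO as baseline.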

Read-out in assay [4]: Hypoxia-inducible factor 1-alpha (Homo sapiens) (UniProt Q16665)
The assay is described as follows: LTEA_HepaRG_HIF1A: Life Technologies and Expression Analysis (LTEA) Assay for Hypoxia-inducible factor 1 (HIF1A) Trancription factor using HepaRG (AID 2283503). The gist of the method: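 Gain- or loss-of-signal HIF1A mRNA changes are fitted against a DMSO baseline. HepaRG cultures receive eight concentrations, highest 100 uM, for 48 h in serum-free induction medium with 0.5% DMSO.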

Read-out in assay [5]: 3-Hydroxy-3-Methylglutaryl-CoA Synthase 2 (HMGCS2), HMGCS2 (gene 3158)
Description: LTEA_HepaRG_HMGCS2: Life Technologies and Expression Analysis (LTEA) Assay for 3-Hydroxy-3-Methylglutaryl-CoA Synthase 2 (HMGCS2) using HepaRG (AID 2283504). Summed up: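 Readout is HMGCS2 transcript by qRT-PCR, housekeeping-normalised (ACTB/GAPDH/POLR2A) and fitted bidirectionally against 0.5% DMSO. Differentiated HepaRG cells received chemicals 48 h, duplicate wells, eight half-log concentrations topping at 100 uM.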

Read-out in assay [6]: HGF (gene 3082)
Description: LTEA_HepaRG_HGF: Life Technologies and Expression Analysis (LTEA) Assay for Hepatocyte Growth Facto (HGF) using HepaRG (AID 2283505). The gist of the method:
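HGF transcript was quantified by TaqMan qRT-PCR against three housekeeping genes after 48 h treatment of HepaRG cells. Exposure ran in duplicate over eight half-log steps topping at 100 uM in 0.5% DMSO vehicle.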

Read-out in assay [7]: Insulin Like Growth Factor 1 (IGF1), IGF1 (gene 3479)
Description: LTEA_HepaRG_IGF1: Life Technologies and Expression Analysis (LTEA) Assay for Insulin Like Growth Factor 1 (IGF1) using HepaRG (AID 2283506). The gist of the method:
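Endpoint: IGF1 mRNA change by qRT-PCR, housekeeping-normalized, fitted bidirectionally relative to 0.5% DMSO vehicle. Human HepaRG cells were treated 48 h in serum-free induction medium, eight half-log concentrations topping at 100 uM.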

Read-out in assay [8]: Intercellular Adhesion Molecule 1 (ICAM1), ICAM1 (gene 3383)
Description: LTEA_HepaRG_ICAM1: Life Technologies and Expression Analysis (LTEA) Assay for Intercellular Adhesion Molecule 1 (ICAM1) using HepaRG (AID 2283507). The gist of the method:
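ICAM1 transcript levels measured by qRT-PCR, normalized to three housekeeping genes (ACTB, GAPDH, POLR2A), after 48 h chemical exposure of HepaRG cells. Duplicate eight-point half-log series from 100 uM in 0.5% DMSO; gain or loss fitted against vehicle.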

Read-out in assay [9]: Insulin-like growth factor-binding protein 1 (IGFBP1), IGFBP1 (gene 3484)
Description: LTEA_HepaRG_IGFBP1: Life Technologies and Expression Analysis (LTEA) Assay for Insulin-like growth factor-binding protein 1 (IGFBP1) using HepaRG (AID 2283508). Summed up: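 Read-out is qRT-PCR transcript level normalized to three housekeeping genes, fitted in both directions against 0.5% DMSO. Differentiated HepaRG cells received eight half-log concentrations (top 100 uM) in duplicate for 48 h in serum-free induction medium.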

Read-out in assay [10]: Interleukin 6 (IL6), IL6 (gene 3569)
Description: LTEA_HepaRG_IL6: Life Technologies and Expression Analysis (LTEA) Assay for Interleukin 6 (IL6) using HepaRG (AID 2283509). The gist of the method: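 Changes in IL6 mRNA, up or down relative to 0.5% DMSO controls, were derived from concentration-response curves in human HepaRG cells treated for 48 h at up to 100 uM, with ACTB, GAPDH and POLR2A as normalizers.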

Read-out in assay [11]: Interleukin 6 Receptor (IL6R), IL6R (gene 3570)
Description: LTEA_HepaRG_IL6R: Life Technologies and Expression Analysis (LTEA) Assay for Interleukin 6 Receptor (IL6R) using HepaRG (AID 2283510).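 On AC50: differentiated human HepaRG liver cells in serum-free induction medium.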 The gist of the method: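 In this HepaRG screen, test chemicals act on cells for 48 h at up to 100 uM (eight half-log points, duplicate wells). IL6R expression is quantified by qRT-PCR after normalization to ACTB, GAPDH and POLR2A, with DMSO as baseline.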

Read-out in assay [12]: Potassium channel subfamily K member 1 (KCNK1), KCNK1 (gene 3775)
Description: LTEA_HepaRG_KCNK1: Life Technologies and Expression Analysis (LTEA) Assay for Potassium channel subfamily K member 1 (KCNK1) using HepaRG (AID 2283511). Summed up:
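Human HepaRG cultures receive test chemicals for 48 h in 0.5% DMSO, top concentration 100 uM with half-log dilutions. Induction or suppression of KCNK1 mRNA relative to DMSO is derived by bidirectional fitting of qRT-PCR data.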

Read-out in assay [13]: Keratin 19 (KRT19), KRT19 (gene 3880)
The assay is described as follows: LTEA_HepaRG_KRT19: Life Technologies and Expression Analysis (LTEA) Assay for Keratin 19 (KRT19) using HepaRG (AID 2283512). The gist of the method:
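KRT19 transcript measured by TaqMan qRT-PCR, referenced to three housekeeping genes, after HepaRG cells received test chemicals for 48 h. Eight half-log concentrations, top 100 uM, 0.5% DMSO vehicle; increases and decreases both fitted.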

Read-out in assay [14]: JUN Transcription Factor, JUN (gene 3725)
The assay is described as follows: LTEA_HepaRG_JUN: Life Technologies and Expression Analysis (LTEA) Assay for JUN Transcription Factor using HepaRG (AID 2283513). Summed up:
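Gene-expression endpoint: JUN mRNA (qRT-PCR, normalized to three reference genes) in HepaRG cultures treated 48 h with chemicals, duplicate wells, 100 uM maximum with half-log dilutions; bidirectional fitting relative to 0.5% DMSO.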

Read-out in assay [15]: Lipase C (LIPC), LIPC (gene 3990)
The assay is described as follows: LTEA_HepaRG_LIPC: Life Technologies and Expression Analysis (LTEA) Assay for Lipase C (LIPC) using HepaRG (AID 2283514). The gist of the method: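 In this multiplexed gene-expression screen, human HepaRG cultures received test chemicals for 48 h across eight concentrations with 100 uM highest, in duplicate. Values reflect LIPC mRNA induction or suppression versus DMSO vehicle, from normalized qRT-PCR.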

Read-out in assay [16]: Lipoprotein lipase (LPL), LPL (gene 4023)
The assay is described as follows: LTEA_HepaRG_LPL: Life Technologies and Expression Analysis (LTEA) Assay for Lipoprotein lipase (LPL) using HepaRG (AID 2283515). The gist of the method: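 Concentration-response testing used half-log steps from 100 uM in 0.5% DMSO on human HepaRG cells, 48 h, duplicate wells. Phenobarbital 1 mM served as induction control; LPL mRNA was normalized to ACTB, GAPDH, POLR2A.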

Read-out in assay [17]: matrix metalloproteinase-10 (MMP10), MMP10 (gene 4319)
Description: LTEA_HepaRG_MMP10: Life Technologies and Expression Analysis (LTEA) Assay for matrix metalloproteinase-10 (MMP10) using HepaRG (AID 2283517). The gist of the method:
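In differentiated HepaRG cultures kept in 0.5% DMSO, test chemicals act for 48 h over an eight-point range with a top dose of 100 uM. Expression is then quantified by TaqMan RT-PCR against ACTB, GAPDH and POLR2A.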

Read-out in assay [18]: MYC, MYC (gene 4609)
Description: LTEA_HepaRG_MYC: Life Technologies and Expression Analysis (LTEA) Assay for MYC using HepaRG (AID 2283518). The gist of the method:
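MYC transcript changes, up or down relative to 0.5% DMSO, from TaqMan qRT-PCR normalized to three housekeeping genes. Human HepaRG cultures received chemicals for 48 h at eight half-log concentrations up to 100 uM, in duplicate.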

Read-out in assay [19]: Glutamate-cysteine ligase regulatory (GCLM), GCLM (gene 2730)
The assay is described as follows: LTEA_HepaRG_GCLM: Life Technologies and Expression Analysis (LTEA) Assay for Glutamate-cysteine ligase regulatory (GCLM) using HepaRG (AID 2283500). The gist of the method:
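In this multiplexed HepaRG gene-expression assay, GCLM mRNA change after 48 h treatment (8 concentrations, max 100 uM) was scored against DMSO by bidirectional curve fitting.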

Hypoxia-inducible factor 1-alpha (Homo sapiens), sequence (Q16665 whole entry, looked up): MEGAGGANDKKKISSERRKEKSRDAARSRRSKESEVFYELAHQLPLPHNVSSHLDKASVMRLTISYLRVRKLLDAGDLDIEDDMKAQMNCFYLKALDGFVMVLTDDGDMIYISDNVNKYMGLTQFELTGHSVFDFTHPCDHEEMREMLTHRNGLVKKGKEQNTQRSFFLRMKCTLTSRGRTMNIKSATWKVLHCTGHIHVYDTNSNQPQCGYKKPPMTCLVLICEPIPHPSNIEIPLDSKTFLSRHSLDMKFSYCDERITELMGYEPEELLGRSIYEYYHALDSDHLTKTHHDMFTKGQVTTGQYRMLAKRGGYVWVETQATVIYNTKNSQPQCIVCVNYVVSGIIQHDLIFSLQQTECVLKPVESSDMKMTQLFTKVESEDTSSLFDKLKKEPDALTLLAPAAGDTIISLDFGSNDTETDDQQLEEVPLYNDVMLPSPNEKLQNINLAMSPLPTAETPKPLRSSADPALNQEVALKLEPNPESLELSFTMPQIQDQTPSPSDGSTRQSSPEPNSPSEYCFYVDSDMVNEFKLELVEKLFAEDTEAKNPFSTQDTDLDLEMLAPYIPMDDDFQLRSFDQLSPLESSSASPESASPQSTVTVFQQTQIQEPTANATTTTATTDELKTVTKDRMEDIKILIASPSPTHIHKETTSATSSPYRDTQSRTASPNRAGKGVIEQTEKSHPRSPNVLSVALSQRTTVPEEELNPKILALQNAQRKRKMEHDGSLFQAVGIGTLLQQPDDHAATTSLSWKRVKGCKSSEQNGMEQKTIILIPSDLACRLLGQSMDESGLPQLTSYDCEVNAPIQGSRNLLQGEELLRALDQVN

Turning to `CCN(CC)C(=O)c1cccc(C)c1`, the molecule was called inactive in [1], in assay [2], in [3], in [4], in assay [5] and in assay [6]. The result in assay [8], in [9], in [10], in [11], in assay [12] and in assay [13] was inactive. The molecule was called inactive in assay [14], in assay [15], in assay [16], in assay [17] and in assay [18]. For the same molecule, in assay [7], the AC50 (as a rule, the concentration giving half of the maximal activity seen) was 13.1 µM (active).

With `CC(=O)[C@H]1CC[C@H]2[C@@H]3CCC4=CC(=O)CC[C@]4(C)[C@H]3CC[C@]12C`, the concentration at half-maximal activity (AC50) in [1] is 23 µM (active); in assay [2] it was 93.1 µM (active); in [3], 70.2 µM (active); in [5], 29.2 µM (active); in [6], 85.4 µM (active); in assay [7], 32.4 µM (active). Moreover, the concentration at half-maximal activity (AC50) in assay [8] is 33.3 µM (active); in assay [9], 27.4 µM (active); in assay [10] it was 83.5 µM (active); in assay [11], 50 µM (active); in assay [12] it was 56.6 µM (active); in [13], 50 µM (active). Further, the AC50 is 50 µM (active) in [14], 61.9 µM (active) in assay [17] and 34.3 µM (active) in assay [18]. Further, the call in [19] and in [16] was inactive.

As for `COc1c(Cl)ccc(Cl)c1C(=O)O`, the molecule was classed as inactive in [1], in [19], in assay [2], in assay [3], in assay [4] and in assay [6]. In addition, the outcome in [7], in [8], in [9], in [10], in [11] and in assay [12] was inactive. For the same molecule, the molecule was classed as inactive in assay [13], in [14], in assay [16], in assay [17] and in assay [18].
